Data reported in the supplement of paper PMC8975748.
Counter-ions that a name gives are not always drawn.

tested on: Saccharomyces cerevisiae BY4741 SeMeCo community; test: z-score of subpopulation abundance vs DMSO median, subpopulation auxotrophic for HM; higher = larger share of this subpopulation than in DMSO controls; details: 10 µM; 24 h; SM minimal medium; subpopulation (auxotrophy): HM
Description: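 Fluorescent four-plasmid SeMeCo (self-establishing metabolically cooperating S. cerevisiae BY4741 community; plasmids pH-mRuby2, pL-mWasabi, pU-eCFP, pM-TagRFP657) was grown 24 h in minimal SM medium with each Selleck FDA-approved drug at 10 µM in 384-well plates. Cells were fixed and imaged by high-content confocal microscopy. For each auxotrophic subpopulation (and the prototroph), a z-score gives the deviation from the DMSO vehicle-control population median.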

Row | Compound | z-score of subpopulation abundance
1 | Nc1nc(O)c2ncn(CCC(CO)CO)c2n1 [Penciclovir] | 0.31
2 | CC(C)(C)CC(C)(C)c1ccc(OCCOCC[N+](C)(C)Cc2ccccc2)cc1 [Benzethonium Chloride] | -1.27
3 | CO[C@@H]1[C@@H](O[C@@H]2O[C@H](C)[C@@H](O[C@H]3C[C@@](C)(O)[C@@H](O)[C@H](C)O3)[C@H](N(C)C)[C@H]2O)[C@@H](CC=O)C[C@@H](C)[C@@H](O[C@H]2CC[C@H](N(C)C)[C@@H](C)O2)/C=C/C=C/C[C@@H](C)OC(=O)C[C@H]1OC(C)=O [Acetylspiramycin (ASPM)] | 0.27
4 | NNc1nncc2ccccc12 [Hydralazine HCl] | -0.62
5 | COc1ccc2cc([C@H](C)C(=O)O)ccc2c1 [Naproxen Sodium] | -0.61
6 | O=c1n(CCCN2CCN(c3cccc(Cl)c3)CC2)nc2ccccn12 [Trazodone HCl] | 0.92
7 | Clc1ccc(C(Cn2ccnc2)OCc2csc3c(Cl)cccc23)c(Cl)c1 (stereo not given) [Sertaconazole nitrate] | 0.2
8 | Cc1onc(-c2c(Cl)cccc2Cl)c1C(=O)N[C@@H]1C(=O)N2[C@@H]1SC(C)(C)[C@@H]2C(=O)O [Dicloxacillin Sodium] | -0.31
9 | Oc1ccc([C@H]2COc3cc(O)ccc3C2)cc1 [Equol] | 0.47
10 | O=C(c1ccc(F)cc1)C1CCN(CCn2c(=O)[nH]c3ccccc3c2=O)CC1 [Ketanserin] | -0.51
11 | CC(=O)OCC1=C(C(=O)O)N2C(=O)[C@@H](NC(=O)Cc3cccs3)[C@H]2SC1 [Cephalothin] | 1.49
12 | C[N+](C)(C)CCO.[Cl-] [Choline Chloride] | -1.2
13 | N[C@@H]1CN(c2c(F)cc3c(=O)c(C(=O)O)cn([C@@H]4C[C@@H]4F)c3c2Cl)CC12CC2 [Sitafloxacin Hydrate] | 0.61
14 | CNC1CCCN(c2c(F)cc3c(=O)c(C(=O)O)cn(C4CC4)c3c2OC)C1 (stereo not given) [Balofloxacin] | -0.09
15 | CC[C@H]1OC(=O)[C@H](C)[C@@H](O[C@H]2C[C@@](C)(OC)[C@@H](O)[C@H](C)O2)[C@H](C)[C@@H](O[C@@H]2O[C@H](C)C[C@H](N(C)C)[C@H]2O)[C@](C)(O)C[C@@H](C)CN(C)[C@H](C)[C@@H](O)[C@]1(C)O [Azithromycin Dihydrate] | 0.39
16 | Cc1c(-c2ccccc2)oc2c(C(=O)OCCN3CCCCC3)cccc2c1=O [Flavoxate HCl] | 0.21
17 | NC[C@@H]1O[C@H](O[C@H]2[C@@H](O)[C@H](O[C@@H]3[C@@H](O)[C@H](N)C[C@H](N)[C@H]3O[C@H]3O[C@H](CO)[C@@H](O)[C@H](O)[C@H]3N)O[C@@H]2CO)[C@H](N)[C@@H](O)[C@@H]1O [Paromomycin Sulfate] | 1.15
18 | C#C[C@]1(O)CC[C@H]2[C@@H]3CCC4=CC(=O)CC[C@@H]4[C@H]3CC[C@@]21CC [Levonorgestrel] | -0.99
19 | CCC(=O)NS(=O)(=O)c1ccc(-c2c(-c3ccccc3)noc2C)cc1 [Parecoxib] | 0.95
20 | O=C(O)c1ccccc1O [Salicylic acid] | 0.33

Row | Compound | z-score of subpopulation abundance
21 | CN1CCCN=C1/C=C/c1cccs1 [Pyrantel Pamoate] | 0.03
22 | Oc1ccc(C2CNCCc3c2cc(O)c(O)c3Cl)cc1 (stereo not given) [Fenoldopam mesylate] | 1.58
23 | C[C@H](NCc1ccc(OCc2cccc(F)c2)cc1)C(N)=O [Safinamide Mesylate] | 1.04
24 | Cc1cc(C)nc(O)n1.O=C(Nc1ccc([N+](=O)[O-])cc1)Nc1ccc([N+](=O)[O-])cc1 [Nicarbazin] | -0.62
25 | CO/N=C(\C(=O)N[C@@H]1C(=O)N2C(C(=O)O)=C(COC(N)=O)CS[C@H]12)c1ccco1 [Cefuroxime sodium] | -0.58
26 | Clc1ccc(CSC(Cn2ccnc2)c2ccc(Cl)cc2Cl)cc1 (stereo not given) [Sulconazole Nitrate] | 2.74
27 | N#Cc1ccc(Oc2ccc3c(c2)COB3O)cc1 [Crisaborole (AN2728)] | 0.93
28 | C[C@@H](NCCCc1cccc(C(F)(F)F)c1)c1cccc2ccccc12 [Cinacalcet HCl] | 0.25
29 | C=CCCCCCCCCC(=O)[O-].C=CCCCCCCCCC(=O)[O-].[Zn+2] [Zinc Undecylenate] | -2.65
30 | CN[C@@H]1[C@H](O)[C@H](NC)[C@H]2O[C@@]3(O)C(=O)C[C@@H](C)O[C@H]3O[C@@H]2[C@H]1O [Spectinomycin 2HCl] | -0.56
31 | C=CC[N+]1([C@H]2C[C@H]3[C@@H]4CC[C@H]5C[C@H](O)[C@@H](N6CCOCC6)C[C@]5(C)[C@H]4CC[C@]3(C)[C@H]2OC(C)=O)CCCC1 [Rocuronium Bromide] | -0.59
32 | CC(=O)OCC[N+](C)(C)C [Acetylcholine iodide] | -1.48
33 | COC(=O)C1=C(C#N)NC(C)=C(C(=O)OC(C)C)C1c1cccc([N+](=O)[O-])c1 (stereo not given) [Nilvadipine] | 1.37
34 | CC1(C)S[C@@H]2[C@H](NC(=O)[C@H](N)c3ccccc3)C(=O)N2[C@H]1C(=O)OCOC(=O)[C@@H]1N2C(=O)C[C@H]2S(=O)(=O)C1(C)C [Sultamicillin] | 0.78
35 | CC(C)[N+]1(C)[C@@H]2CC[C@H]1C[C@@H](OC(=O)C(CO)c1ccccc1)C2 (stereo not given in full) [Ipratropium Bromide] | -0.34
36 | CC[C@H](c1ccc(O)cc1)[C@@H](CC)c1ccc(O)cc1 [Hexestrol] | -0.94
37 | C#C[C@]1(O)CC[C@H]2[C@@H]3CCC4=Cc5oncc5C[C@]4(C)[C@H]3CC[C@@]21C [Danazol] | -0.49
38 | Cc1ccc2c(Cl)cc(Cl)c(O)c2n1 [Chlorquinaldol] | 33.5
39 | Cc1onc(-c2c(F)cccc2Cl)c1C(=O)N[C@@H]1C(=O)N2[C@@H]1SC(C)(C)[C@@H]2C(=O)O [Flucloxacillin sodium] | 0.12
40 | Nc1c2c(nc3ccccc13)CCCC2 [Tacrine hydrochloride hydrate] | -0.01
